Source: PubChem BioAssay
Pf growth 48h: P. falciparum growth inhibition at 48 hours (one generation) | AID 504832 | Potency, µM (series often up to 28.7 µM), for the others: top-dose activity change, negative = inhibition, most hits filed as inhibitors | 310,000 tested, 5.9% active | P. falciparum luciferase growth in erythrocytes, 48 h; further: on the % scale 0 is the no-effect control and ±100 the full control effect
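A one-generation exposure of luciferase-tagged malaria parasites in RPMI 1640/Albumax erythrocyte culture, 37 C and 5% CO2. Inhibition is inferred from decreased luminescence after adding detection reagent.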
NS1 inh: influenza NS1 inhibition; AID 2326; 270,000 tested, 0.4% active; Potency, µM (doses to about 46.1 µM), inactives show at the highest dose activity, positive = more growth; calls by dose curve; further: actives are rising curves; nearly all actives have a fitted effect of over 50% in size
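Compounds were scored for reversing the slow growth caused by influenza A NS1 in S. cerevisiae, measured by optical density at 600 nm. Assay medium contained 2% galactose at pH 6.0; NS1-free yeast of the same strain were the positive control.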
Pf growth 96h: inhibits malaria parasite growth, 96 h. P. falciparum luciferase reporter growth, 96 h. Potency, µM (doses to about 28.7 µM), without a hit: at the highest dose activity change, negative = inhibition, actives largely listed as inhibitors. 320,000 tested, 6.9% active. AID 504834; further: on the % scale 0 is the no-effect control and ±100 the full control effect
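Cell-based qHTS: luciferase-tagged P. falciparum in erythrocytes (2% hematocrit, 0.05% parasitemia final) incubated with compounds for 96 hours, 37 C, 5% CO2; luciferase detection reagent then added and luminescence measured.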
SARS PLpro yeast: SARS-CoV PLP inhibition in yeast | AID 485353 | S. cerevisiae expressing SARS-CoV PLpro, growth rescue | 330,000 tested, 0.19% active | Potency, µM (titrated, usually from 32.9 µM), for inactives: top-dose activity, positive = growth rescue, hits mostly activators; calls by dose curve; further: 0% is about no effect; nearly all actives have a fitted effect of over 55% in size
Starred values were filed as active, the others as inactive; i = inactive; ? = inconclusive; . = no result shown; [ ] = another dose, or the depositor's remark. Compounds with a hit are over-represented: about 10% of the library has one in this group of screens. Unless noted, the call rests on the fitted dose curve; in most records, active means well fitted inhibition curve with a large enough effect; inconclusive means small, poorly fitted or top-dose-only effect, or another doubt; inactive means no such curve, though single readings can be large or run the other way. Potency means the concentration at half of the fitted maximal effect.

SMILES | Pf growth 48h | NS1 inh | Pf growth 96h | SARS PLpro yeast
Nc1cc(-c2ccc(Cl)cc2)nn1S(=O)(=O)c1ccc(Cl)cc1 | . | 6% | 3.3µM* | 11%
c1ccc(N2CCN(c3nnc(Cc4cccnc4)c4ccccc34)CC2)nc1 | 7.4µM* | -10% | -10% | -6%
COc1ccccc1N1CCN(C(=O)CCCn2c(=O)[nH]c3ccsc3c2=O)CC1 | -8% | -9% | -3% | 2%
COc1ccc(CNC(=O)CCS(=O)(=O)c2ccc3c(c2)CC(C)N3C(=O)C2CC2)cc1 (stereo unspecified) | -14% | 3% | 38% | 0%
COCCN1C=C2C(=O)C(C)(OC(=O)c3cccs3)C(=O)C=C2C=C1CCCC(=O)OC (stereo unspecified) | 54% | 3% | ? | 3%
COc1ccc(C2=C(CC(=O)O)C(=O)CC2)cc1 | 24% | 12% | 0% | 11%
CC1(C)Cc2c(c(N3CCCC3)nc3sc(C(=O)Nc4ccccc4)c(N)c23)CO1 | 15µM* | 23% | 13µM* | -4%
O=C(Cn1ncc2c(=O)oc3ccccc3c21)NCC1COc2ccccc2O1 (stereo unspecified) | . | -9% | 1.9µM* | 2%
COc1ccc(F)cc1C(=O)C1CCCN(Cc2cccn2-c2ccccn2)C1 (stereo unspecified) | 10µM* | -3% | 3.3µM* | -1%
COCCN=C1NN=C(c2ccc(NC(C)=O)cc2)CS1 | ? | 4% | ? | 14%
CCOC(=O)C1=C(C)N=c2s/c(=C\c3cc(OC)c(OC)c(OC)c3)c(=O)n2C1/C=C/c1ccccc1 (stereo unspecified) | 15µM* | 13% | 2.1µM* | -19%
COc1ccc(NC(=O)CC(C)n2ccnc2)cc1 (stereo unspecified) | 16% | 3% | 159% | 1%
Nc1ccc2ncccc2c1N | ? | 6% | ? | -11%
Cc1nc2ccc(S(=O)(=O)N3CCCCC3)cc2s1 | 12% | 1% | 29% | -1%
CCn1c(=O)cc(OCC(=O)Nc2ccccc2N2CCN(C)CC2)c2ccccc21 | . | ? | 9.3µM* | 2%
CCOc1ccc(Oc2cc(NC(=O)c3ccco3)cc([N+](=O)[O-])c2)cc1 | 6.6µM* | -115% | 1.7µM* | -38%
CCOc1ccc(C2=C(C=Nc3c(C)n(C)n(-c4ccccc4)c3=O)C(c3ccc(F)cc3)c3ccccc3O2)cc1 (stereo unspecified) | . | -3% | 0.29µM* | -9%
O=[N+]([O-])c1c(Cl)cccc1-c1c[nH]cc1Cl | -11% | . | -5% | .
CC1=NN(/C(=N\c2nnc(C)s2)Nc2ccc(C)cc2)[C@H](c2ccc(C)cc2)S1 | 10µM* | 4%[9.22 µM] | ? | ?
COc1cc2c(cc1OC)C(COc1ccc([N+](=O)[O-])cc1)N(C(C)=O)CC2 (stereo unspecified) | ? | 0% | -8% | -3%
CC(=O)C1=NN(c2ccccc2)C(c2cccs2)N1c1ccccc1 (stereo unspecified) | . | 11% | 4.7µM* | -6%
COCCCNC(=O)C[C@H]1C[C@H](C(=O)N2CCOCC2)[C@@]2(CCC3CCCC3)c3[nH]c4ccc(Cl)cc4c3CCN2C1=O | . | . | . | -1%
Cc1ccc(C(=O)NCCc2nnc3ccc(NCc4ccc5c(c4)OCO5)nn23)cc1 | ? | 16% | ? | 11%
CCCCCN(C(=O)CCC(=O)OCc1ccc(C(C)(C)C)cc1)c1c(N)n(CCCC)c(=O)[nH]c1=O | ? | 24% | 8.3µM* | 9%
O=C1NC(=O)C(CCc2ccncc2)(CCc2ccncc2)C(=O)N1CCc1ccccc1 | ? | -9% | 2.9µM* | 0%
SMILES | Pf growth 48h | NS1 inh | Pf growth 96h | SARS PLpro yeast
O=C(/C=C/c1ccccc1)NC(=S)Nc1ncccn1 | 0% | -3% | -3% | -1%
CCCCN1CC(COc2ccccc2)OC1=O (stereo unspecified) | 2% | -72% | 2.9µM* | 1%
CNc1nc(N/N=C/c2ccc([N+](=O)[O-])cc2)nc(Nc2ccccc2)n1 | 3.3µM* | 27% | ? | -58%
CC1(c2ccccc2)CC(C)(C)N2C(=O)C(=O)c3cccc1c32 (stereo unspecified) | 12µM* | -39% | 26% | -6%
Cc1ccc(-n2c(-c3ccccc3)n[nH]c2=S)c(C)c1 | -13% | 24% | 13µM* | 5%
CCN(CC)C(=O)COc1coc(CN2CCN(c3ccc(F)cc3)CC2)cc1=O | 9% | 14% | ? | 0%
Cc1cc(C)c(NC(=O)CN(C)C(=O)CCC(=O)c2ccc(C)s2)c(C)c1 | ? | . | -12% | -6%
C=CCN1C(=O)c2ccccc2Sc2ccc(C(=O)NCC(OC)OC)cc21 | ? | -6% | ? | -2%
COc1ccccc1NC(=O)/C(=C\c1cccnc1)NC(=O)c1ccc(C)cc1 | -8% | -24% | 10µM* | -2%
Cc1ccc(-n2cc(CN3CCN(c4ccccn4)CC3)c(-c3ccc(F)cc3)n2)cc1 | 9.3µM* | 2% | -12% | -4%
C=CCN1C(=Nc2cccnc2)SCC1(O)c1ccc(C)cc1 (stereo unspecified) | 3.3µM* | -68% | 16% | -10%
CC1Cc2ccccc2N1C(=O)c1cc2sccc2n1Cc1ccc(F)cc1 (stereo unspecified) | 12µM* | 22% | ? | -25%
COc1ccc(N(CC(=O)NC2CCCCC2)C(=O)c2ccc(C)s2)c(OC)c1 | ? | -1% | -25% | -1%
CCc1nn(C(C)C(=O)N2CCN(c3ccc(OC)cc3)CC2)c(=O)c2cc3occc3n12 (stereo unspecified) | 8% | -79% | ? | -12%
O=C(C1=C[C@@H](c2coc3ccccc3c2=O)C[C@@H](OCCCCO)O1)N1CCN(Cc2ccccc2)CC1 | ? | -10% | ? | -1%
O=S(=O)(NCCN1CCOCC1)c1cc(Cl)c(Cl)cc1Cl | -1% | -10% | 13µM* | 0%
CN(CC(=O)Nc1ccc(S(=O)(=O)N2CCCC2)cc1)CC(=O)Nc1ccc(F)c(F)c1F | 10µM* | . | ? | -1%
COc1ccc2c(c1)OC[C@H]1[C@H]2N2C(=O)[C@H](C)NC(=O)[C@@]2(C)[C@H]1c1ccccc1 | -6% | . | ? | 0%
O=C(Nc1ccccc1C(=O)Nc1ccccn1)c1cc(F)c(F)cc1Cl | -1% | -6% | 13% | -4%
CCn1c(-c2cc(-c3cc(C)ccc3C)nc3ccccc23)n[nH]c1=S | ? | 6% | 2.6µM* | 9%
CC(C)Nc1nc(NC(C)C)nc(N(C#N)C(C)C(=O)N(C)C)n1 (stereo unspecified) | -8% | 2% | 5.2µM* | 0%
COc1ccc(CCC(C)NCc2ccc(Cl)c(Cl)c2)cc1 (stereo unspecified) | 9% | -25% | 6.6µM* | -8%
Clc1ccccc1-c1nc(N/N=C/c2cccnc2)c2ccccc2n1 | ? | ? | -63% | -17%
CCc1ccc(N2C(=O)CN(Cc3ccc(OC)c(OC)c3)C2=S)cc1 | ? | -4% | 45% | -4%
CC1CCCCN1S(=O)(=O)c1ccc(C(=O)Nc2sccc2C(N)=O)cc1 (stereo unspecified) | 9.3µM* | -25% | 9.3µM* | -39%
Cc1ccc(S(=O)(=O)NCC(=O)NCC2CCCCC2)cc1C | -1% | 4% | 18% | 8%
CCN(CC)CC(=O)Nc1scc2c1c(=O)oc1ccccc12 | 36% | -3% | 0% | 0%
COC(=O)c1ccc(NC(=O)CCc2nnc3ccc(N4CCC5(CC4)OCCO5)nn23)cc1 | -19% | -6% | -10% | 1%
